Among the test systems are SR leukemia; RPMI-8226 leukemia; OVCAR-5 ovarian; OVCAR-4 ovarian; SK-OV-3 ovarian; IGROV1 ovarian; OVCAR-3 ovarian; HS 578T breast; NCI/ADR-RES ovarian; T-47D breast; BT-549 breast; MDA-MB-435 melanoma; SW-620 colon; MCF7 breast; HCT-116 colon; HCC-2998 colon; KM12 colon.
Holding throughout (assay): NCI-60 one-dose screen, 48 h (100 = growth as untreated, 0 = no growth, -100 = all killed)
Common to all, as to conditions: 10 µM unless noted

The panel holds about 83,000 compounds, 20% with a hit somewhere; the sample as a whole holds those more often.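 Plates (96-well) were seeded with cells, treated with compound at one concentration, and incubated for 48 hours before percent growth was determined.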 Unmarked numbers belong to inactive results. The source made the active and inactive calls. The calls were made as follows: active = growth percent below 10; inactive = the rest.

As for `Cc1cc(=O)[nH]c(=O)n1Cc1cn(-c2c3ccccc3nc3ccccc23)nn1`, the growth in the experiment on SR leukemia was 11.4%; in the experiment on RPMI-8226 leukemia, 55.5%; with OVCAR-5 ovarian it was 120%; in the experiment with OVCAR-4 ovarian, 106%; with SK-OV-3 ovarian it was 96.2%; with IGROV1 ovarian, 33%. Moreover, the growth is 90.7% in the experiment with OVCAR-3 ovarian; 100% in the experiment with HS 578T breast; 106% in the experiment with NCI/ADR-RES ovarian; -5.49% (active) with T-47D breast; 90% in the experiment with BT-549 breast; 95.6% with MDA-MB-435 melanoma. In addition, the growth is 83.9% in the experiment on SW-620 colon; 2.54% (active) with MCF7 breast; 63.1% in the experiment on HCT-116 colon; 62.5% in the experiment on HCC-2998 colon; 98.6% with KM12 colon.
With `NS(=O)(=O)c1ccc(N=Nc2ccc(-c3nn4cc(-c5ccccc5)nc4s3)cc2)cc1`, the growth in the experiment on SR leukemia was 90.6%; in the experiment with RPMI-8226 leukemia, 105%; with OVCAR-5 ovarian it was 103%; in the experiment with OVCAR-4 ovarian, 99.7%; with SK-OV-3 ovarian it was 88.8%; in the experiment on IGROV1 ovarian, 117%. Also, the growth with OVCAR-3 ovarian is 102%; in the experiment with HS 578T breast, 94.2%; in the experiment on NCI/ADR-RES ovarian it was 107%; in the experiment on T-47D breast, 87.6%; with BT-549 breast it was 84.8%; in the experiment on MDA-MB-435 melanoma, 101%. The growth was 96.2% in the experiment with SW-620 colon; 94% in the experiment on MCF7 breast; 88.8% in the experiment with HCT-116 colon; 104% in the experiment with HCC-2998 colon; 95.7% in the experiment with KM12 colon.
For the molecule `O=C(Nc1ccc(OS(=O)(=O)c2ccc(F)cc2)cc1)c1ccc(Cl)cc1`, the growth in the experiment with SR leukemia was 91.4%; with RPMI-8226 leukemia it was 94.2%; in the experiment on OVCAR-5 ovarian, 102%; in the experiment with OVCAR-4 ovarian it was 106%; with SK-OV-3 ovarian it was 105%; in the experiment with IGROV1 ovarian, 95.7%. In addition, the growth in the experiment with OVCAR-3 ovarian was 102%; in the experiment with HS 578T breast, 104%; with NCI/ADR-RES ovarian, 93.1%; in the experiment with T-47D breast, 78.1%; in the experiment with BT-549 breast, 97.4%; in the experiment with MDA-MB-435 melanoma, 117%. The growth with SW-620 colon is 108%; in the experiment on MCF7 breast, 92.9%; in the experiment on HCT-116 colon, 95.5%; in the experiment with HCC-2998 colon, 106%; in the experiment on KM12 colon, 103%.
As for `CC(C)n1cnc2c(Nc3cccc(Cl)c3)nc(N[C@H]3CCCC[C@@H]3N)nc21`, the growth is 13.9% with SR leukemia; 19.8% with RPMI-8226 leukemia; 50.4% with OVCAR-5 ovarian; 55.4% in the experiment with OVCAR-4 ovarian; 80.6% in the experiment on SK-OV-3 ovarian; 29.4% in the experiment with IGROV1 ovarian. Further, the growth in the experiment with OVCAR-3 ovarian is 61.2%; with HS 578T breast it was 66.7%; in the experiment on NCI/ADR-RES ovarian it was 61.4%; in the experiment on T-47D breast, 64.8%; with BT-549 breast it was 63%; in the experiment with MDA-MB-435 melanoma, 47.5%. For the same molecule, the growth in the experiment on SW-620 colon was 55.5%; in the experiment with MCF7 breast, 40.9%; in the experiment on HCT-116 colon it was 28.1%; in the experiment on HCC-2998 colon, 23.4%; in the experiment with KM12 colon it was 13.5%.
For the molecule `COc1ccc(-c2nc(NN)c3c(C)nn(-c4ccc(F)cc4)c3n2)cc1`, the growth was 28.3% in the experiment on SR leukemia; 54.8% in the experiment with RPMI-8226 leukemia; 95.6% in the experiment with OVCAR-5 ovarian; 62.7% in the experiment with OVCAR-4 ovarian; 29.4% in the experiment on SK-OV-3 ovarian; 51.2% in the experiment with IGROV1 ovarian. For the same molecule, the growth was 12% in the experiment with OVCAR-3 ovarian; 25% in the experiment with HS 578T breast; 34.7% in the experiment on NCI/ADR-RES ovarian; 38.6% with T-47D breast; 46.8% in the experiment on BT-549 breast; 0.816% (active) in the experiment with MDA-MB-435 melanoma. Also, the growth was 22.9% with SW-620 colon; 26.2% in the experiment on MCF7 breast; 18.7% in the experiment on HCT-116 colon; 76.6% in the experiment with HCC-2998 colon; 29.1% with KM12 colon.
`CCCCCCNC(=O)Oc1ccc(/C(=C(\C)c2ccc(Cl)cc2)c2ccc(OCCCN(C)C)cc2)cc1`: the growth with SR leukemia was -13% (active); in the experiment with RPMI-8226 leukemia, 79%; in the experiment on OVCAR-5 ovarian, 75.1%; in the experiment on OVCAR-4 ovarian, 76%; in the experiment with SK-OV-3 ovarian, 94.4%; in the experiment with IGROV1 ovarian, 67%. Further, the growth in the experiment on OVCAR-3 ovarian was 87.8%; with HS 578T breast, 74.5%; in the experiment on NCI/ADR-RES ovarian it was 83.2%; in the experiment with T-47D breast it was 61.1%; in the experiment on BT-549 breast, 90.6%; in the experiment on MDA-MB-435 melanoma it was 72.4%. The growth in the experiment with SW-620 colon is 87.9%; in the experiment on MCF7 breast, 25.2%; in the experiment on HCT-116 colon, 36.9%; with HCC-2998 colon, 82.3%; in the experiment with KM12 colon, 59.6%.
For `C=C1C(=O)O[C@H]2[C@H]1CC/C(COC(=O)CSCC(=O)OC/C1=C/CC[C@@]3(C)O[C@H]3[C@H]3OC(=O)C(=C)[C@@H]3CC1)=C\CC[C@@]1(C)O[C@@H]21`, the growth is 0.996% (active) in the experiment on SR leukemia; -2.24% (active) in the experiment with RPMI-8226 leukemia; 87.3% in the experiment on OVCAR-5 ovarian; 46.6% in the experiment on OVCAR-4 ovarian; 97.5% in the experiment with SK-OV-3 ovarian; 7.28% (active) in the experiment on IGROV1 ovarian. Moreover, the growth was 3.24% (active) in the experiment with OVCAR-3 ovarian; 59.7% in the experiment on HS 578T breast; 86.2% in the experiment with NCI/ADR-RES ovarian; 12.3% with T-47D breast; -1.44% (active) in the experiment with BT-549 breast; 26.8% with MDA-MB-435 melanoma. The growth was -29% (active) in the experiment with SW-620 colon; 23.4% in the experiment on MCF7 breast; -46.6% (active) in the experiment on HCT-116 colon; 94.5% with HCC-2998 colon; 69.4% in the experiment with KM12 colon.
With `CCCCCCNC(=O)Oc1ccc(/C(=C(\C)c2ccc(Cl)cc2)c2ccc(OCCN(CC)CC)cc2)cc1`, the growth was -10.8% (active) with SR leukemia; 51.6% in the experiment on RPMI-8226 leukemia; 72.1% in the experiment with OVCAR-5 ovarian; 60.5% in the experiment on OVCAR-4 ovarian; 83.1% in the experiment on SK-OV-3 ovarian; 55.2% in the experiment on IGROV1 ovarian. Further, the growth is 67.6% in the experiment with OVCAR-3 ovarian; 67.5% in the experiment on HS 578T breast; 72.7% in the experiment on NCI/ADR-RES ovarian; 39.7% with T-47D breast; 82.7% with BT-549 breast; 65% with MDA-MB-435 melanoma. For the same molecule, the growth is 18.2% in the experiment with SW-620 colon; 24.6% in the experiment on MCF7 breast; 29.6% with HCT-116 colon; 78.7% with HCC-2998 colon; 44.6% in the experiment with KM12 colon.
Turning to `CC(=O)N1N=C(c2ccc(Nc3nc(Nc4ccc(F)cc4)nc(Nc4ccc(Cl)cc4)n3)cc2)CC1c1ccc(Cl)cc1` (stereo not drawn), the growth in the experiment on SR leukemia was 102%; in the experiment with RPMI-8226 leukemia, 82.7%; in the experiment on OVCAR-5 ovarian it was 95.1%; in the experiment with OVCAR-4 ovarian it was 94.2%; in the experiment on SK-OV-3 ovarian it was 97.2%; with IGROV1 ovarian, 66.1%. For the same molecule, the growth was 123% with OVCAR-3 ovarian; 95.8% in the experiment on HS 578T breast; 91.1% in the experiment with NCI/ADR-RES ovarian; 68.1% in the experiment on T-47D breast; 122% with BT-549 breast; 115% in the experiment on MDA-MB-435 melanoma. Besides, the growth is 105% in the experiment with SW-620 colon; 91% in the experiment with MCF7 breast; 86.4% with HCT-116 colon; 96.8% in the experiment on HCC-2998 colon; 108% in the experiment with KM12 colon.

Values taken from PubChem BioAssay (NCI).
